# The whole screen tested about 310,000 compounds, of which about 1,900 (0.61%) were called active.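 How the source made its calls: active means plate-corrected calcium response at least 3 library SD above typical, normal starting fluorescence, not activating the receptor alone; inactive means the rest.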 The full list was thinned out, with actives kept by preference.
# Target: Mas-related G-protein coupled receptor member X1 (Homo sapiens) (UniProt Q96LB2)
# Assay: allosteric enhancers of human MrgX1 signaling – HEK293 cells, Fluo-4 calcium flux, primary screen (AID 588675);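 further: compound read alongside a low EC10 to EC30 dose of BAM8-22 agonist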;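 on B-score: peak minus trough fluorescence over baseline measured at the second addition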
# Settings: MrgX1-HEK293, Fluo-4 calcium flux, FDSS, at 10 µM; active compounds read high
# Sequence of Mas-related G-protein coupled receptor member X1 (Homo sapiens) (Q96LB2 whole entry, looked up): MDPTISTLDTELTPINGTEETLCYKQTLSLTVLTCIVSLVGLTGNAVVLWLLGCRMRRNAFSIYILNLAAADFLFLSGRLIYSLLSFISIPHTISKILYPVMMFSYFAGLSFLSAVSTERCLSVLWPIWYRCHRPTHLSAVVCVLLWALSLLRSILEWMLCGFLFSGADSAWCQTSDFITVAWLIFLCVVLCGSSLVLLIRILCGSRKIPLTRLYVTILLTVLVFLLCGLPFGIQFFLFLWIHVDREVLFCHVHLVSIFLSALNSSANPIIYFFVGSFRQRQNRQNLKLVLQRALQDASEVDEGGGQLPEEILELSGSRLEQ
row,Compound,B-score
1,COc1cccc(Cn2cnc3c([N+](=O)[O-])c(C)c(C)cc32)c1,inactive
2,COc1ccc(Cc2nnc(SCC(=O)Nc3ccc(C)c(C)c3)o2)cc1OC,inactive
3,CN1/C(=C\C(=O)c2oc3ccccc3c2N)C(C)(C)c2ccccc21,inactive
4,CCOC(=O)N1CCN(C(=O)COCc2cc(-c3ccc4c(c3)OCO4)on2)CC1,6.93 (active)
5,Cc1ccccc1-n1c(C)cc(/C=C2\NC(=O)NC2=O)c1C,inactive
6,C=C(C)c1cccc(C(C)(C)NC(=O)NCCN(CC)CC)c1,inactive
7,NC(=O)[C@H]1CC2(CC(c3cccc(NC(=O)[C@H]4CCC(=O)N4)c3)=NO2)CN1C(=O)c1ccccc1C(=O)c1ccccc1 (stereo not given in full),inactive
8,Cc1[nH]n(-c2ccc(Cl)cc2)c(=O)c1/C=N/n1c(C)nc2ccccc2c1=O,11.4 (active)
9,CC[C@H](C)[C@@H](C(=O)N1CCNCC1)n1cc([C@@H](N)Cc2ccc(O)cc2)nn1,inactive
10,COc1ccc(C2CC(=O)n3c(nc4ccccc43)S2)cc1OC (stereo not given),inactive
11,Cc1csc(=NC(=O)c2ccccc2)n1CCO,inactive
12,Cn1c(/C(C#N)=C2/CCCCCN2)nc2ccccc21,8.34 (active)
13,COc1ccc(CCNS(=O)(=O)c2cccc3cccnc23)cc1OC,inactive
14,Cc1c(C(=O)N2CCN(c3ccc(F)cc3)CC2)oc2c1C(=O)CCC2,7.4 (active)
15,COC(=O)Cn1c(=NC(=O)c2cc(OC)c(OC)c(OC)c2)sc2cc(OC)ccc21,inactive
16,COc1cccc(-c2cnc(OC(C)(C)C)nc2OC(C)(C)C)c1,6.93 (active)
17,COc1ccccc1C(=O)NC(=S)NC12CC3CC(CC(C3)C1)C2,inactive
18,COc1ccc(-c2cc(C(=O)Nc3ccccc3O)c3ccccc3n2)cc1,inactive
19,Cc1ccc(C2C3=C(Nc4[nH]n(-c5ccccc5)c(=O)c42)c2ccccc2C3=O)cc1 (stereo not given),inactive
20,Cc1nc(-c2ccccc2)cn2c1nc1ccccc12,inactive
21,O=C(COC(=O)c1ccc(NS(=O)(=O)c2cccs2)cc1O)Nc1ccc(F)cc1,9.09 (active)
22,CC(=O)Nc1ccc(S(=O)(=O)N(C)c2nc3ccccc3nc2Cl)cc1,inactive
23,CCN(CC(=O)Nc1c(F)cccc1F)C(=O)c1ccc(Sc2nncn2C)c([N+](=O)[O-])c1,inactive
24,Cc1ccc(S(=O)(=O)N2[C@@H](c3ccccc3F)C(C(=O)O)=CC[C@H]2c2ccc(Cl)cc2)cc1,15.6 (active)
25,Nc1nc(C23CC4CC(CC(C4)C2)C3)cs1,15.8 (active)
26,CC(=O)N1N=C(c2ccccc2)OC1c1cccnc1 (stereo not given),inactive
27,O=C(NCc1ccccc1)C1=C[C@@H](C2CCCCC2)C[C@@H](OCc2ccc(CO)cc2)O1,inactive

row,Compound,B-score
1,N/C(=N\OC(=O)CCn1cccc(C(F)(F)F)c1=O)c1ccc(OC(F)(F)F)cc1,inactive
2,CS(=O)(=O)Nc1ccc(C(=O)N2CCCC2)cc1,inactive
3,O=C(Cc1ccccc1)N1N=C(c2ccncc2)CC1(O)C(F)(F)F (stereo not given),inactive
4,C/C(=N\Nc1ncc(Cl)cc1Cl)c1ccc(S(=O)(=O)NCc2ccco2)cc1,inactive
5,CC1(C)CC(=O)CC2(C1)NCC(c1ccccc1Cl)c1c2[nH]c2ccccc12 (stereo not given),13.7 (active)
6,COc1ccc(CNc2c(CO)cnc3c2cnn3C)cc1,inactive
7,COc1cccc(NC(=O)CSc2nnc(Cc3ccc(OC)c(OC)c3)o2)c1,10.7 (active)
8,Cc1cc(NC(=O)COC(=O)COc2ccc(Cl)cc2C)c([N+](=O)[O-])cc1C,inactive
9,COc1ccc(-c2ccc(Nc3ccc(S(=O)(=O)N4CCCC4)cc3)nn2)cc1OC,inactive
10,S=C(NCCC1=CCCCC1)Nc1ccccc1,inactive
11,CCCC1CCC(=NNC(=S)NCCc2ccccc2)CC1 (stereo not given),inactive
12,O=C(CN1C(=O)NC2(CCCCC2)C1=O)NCCC1=CCCCC1,inactive
13,COc1cc(OC)c(-n2c(C)cc(C=O)c2C)cc1Cl,9.68 (active)
14,CC(C)=CCC/C(C)=C/C(=O)O,inactive
15,O=C(Nc1ccccc1N1CCN(c2ccccc2)CC1)c1cccc(F)c1,inactive
16,COc1ccc(CCNc2nc3ccc(C)cc3n3cnnc23)cc1OC,inactive
17,CCCCn1c(N)c(N(CCC(C)C)C(=O)CC2OC(=O)c3ccccc32)c(=O)[nH]c1=O (stereo not given),inactive
18,COC(=O)c1ccc(/C=N/NC(=O)C(=O)N2CCCCCC2)cc1,inactive
19,Cc1coc2c(O)cc3c(c12)OC1(N2CCCCC2)C(=O)NCCCC31 (stereo not given),inactive
20,Cc1cc(S(=O)(=O)NC2CCCC2)ccc1-n1cnnn1,inactive
21,O=C(Nc1nnc(-c2ccccc2F)s1)c1ccccc1F,inactive
22,Cc1c(Cl)cccc1NC(=S)N(Cc1ccccc1)Cc1cccnc1,inactive
23,COc1cc(Nc2nc3ccc(Cl)cc3n3cnnc23)cc(OC)c1OC,inactive
24,CCCCOP(=O)(c1ccc(N(C)C)cc1)C(O)c1cc(OC)ccc1OC (stereo not given),inactive
25,COCCOCCn1cnc2ccccc21,inactive
26,CC(=O)Nc1cccc(OCC(=O)/C=C2\N(C)c3ccccc3C2(C)C)c1,6.96 (active)
27,O=C(NC1C2CC3CC(C2)CC1C3)c1ccc(N2CCNCC2)c([N+](=O)[O-])c1 (stereo not given),inactive

row,Compound,B-score
1,Cc1ccc2c(c1)c1ncn(Cc3ccc(F)cc3)c(=O)c1n2C,inactive
2,CC[N+](C)(CC)CCC[n+]1c(-c2ccccc2)c2cc(N)ccc2c2ccc(N)cc21,inactive
3,Cc1ccc(-c2cc(C(=O)N/N=C/C=C/c3ccccc3)n[nH]2)o1,inactive
4,CC1(C(=O)N/N=C/c2cc3c(cc2Br)OCO3)CC1(Br)Br (stereo not given),8.54 (active)
5,O=C(Nc1ccccc1N1CCCC1)c1ccc2ccccc2c1,inactive
6,CCCC(=O)OCC(=O)Nc1cc(Cl)ccc1[N+](=O)[O-],9.84 (active)
7,CCN(CC(=O)NCc1cccs1)C(=O)c1cccc(S(=O)(=O)Nc2ccccc2OC)c1,inactive
8,Cc1coc2cc3oc(=O)c(CCC(=O)O)c(C)c3cc12,inactive
9,Nc1cc(OC(=O)c2ccccc2Br)nn1S(=O)(=O)c1ccccc1,7.83 (active)
10,O=C(/C=C/c1ccc(F)cc1)NC(=S)NNC(=O)c1cccnc1,inactive
11,O=C(NCC(=O)N1CCCC(C(F)(F)F)C1)c1ccccc1F (stereo not given),inactive
12,Nc1nc(SC23CC4CC(CC(C4)C2)C3)ns1,inactive
13,CC(NC(=O)c1ccc(N2CCNCC2)c([N+](=O)[O-])c1)C12CC3CC(CC(C3)C1)C2 (stereo not given),6.65 (active)
14,COc1ccc(N(CC(=O)N/N=C/c2cccc3c2OCCO3)S(=O)(=O)c2ccc(NC(C)=O)cc2)cc1,inactive
15,CCc1cc2c(=O)c(-c3nc4ccccc4n3C)c(CCCC(=O)O)oc2cc1OC(=O)C(C)(C)C,inactive
16,CC(C)OC(=O)c1ccc(COc2ccc3ccc(=O)oc3c2)o1,inactive
17,COc1ccccc1C(CNC(=O)c1cccc(NS(=O)(=O)c2ccc(Br)cc2)c1)N(C)C (stereo not given),inactive
18,COc1ccc(Cl)cc1NC(=O)CCS(=O)(=O)c1ccc(Br)cc1,inactive
19,Cc1ccc(S(=O)(=O)N2[C@@H](c3cccc(Cl)c3)C(C(=O)O)=CC[C@H]2c2ccc(Cl)c(Cl)c2)cc1,inactive
20,CC1CN(S(=O)(=O)c2cccc(C(F)(F)F)c2)CN1C(=O)N1CCOCC1 (stereo not given),inactive
21,N#CCC(=O)NC1CCC(CC2CCC(NC(=O)CC#N)CC2)CC1 (stereo not given),inactive
22,NC(=O)c1c(Nc2nc3c(F)cccc3s2)sc2c1CCCC2,8.33 (active)
23,COc1cc(C(F)(F)F)nc2c(Br)c(C(C)(C)C)nn12,10.1 (active)
24,COc1ccccc1CN(C)C(=O)c1cc2ccccc2o1,inactive
25,Cc1ccc(C2=N/C(=C\c3ccc(OS(=O)(=O)c4ccc(C)cc4)cc3)C(=O)O2)cc1,inactive
26,COC(=O)[C@]1(S(=O)(=O)c2ccccc2)C[C@@H]2ON=C(c3ccc(OC)cc3)[C@@H]2C1,inactive
27,CC(C)(C)NC(=O)COC(=O)c1cc(Cl)ccc1[N+](=O)[O-],inactive

row,Compound,B-score
1,COc1cccc(OC)c1C(=O)Nc1sc2c(c1C(N)=O)CCCC2,inactive
2,COc1ccc(OC)c2sc(NC(=O)C3COc4ccccc4O3)nc12 (stereo not given),inactive
3,O=C(C[n+]1cc(Br)cc2ccccc21)c1ccc(F)cc1,9.24 (active)
4,Cc1occc(=O)c1OCc1ccc(F)cc1,inactive
5,O=C(Oc1ccc(-c2nnco2)cc1)c1ccc(F)c(S(=O)(=O)N2CCOCC2)c1,inactive
6,Cn1c(=O)n(C)c2cc(S(=O)(=O)N3CCCc4ccccc43)ccc21,inactive
7,O=C1c2ccccc2C2=Nc3ccccc3SC(c3ccccc3F)C12 (stereo not given),13.4 (active)
8,Cc1ccc([C@@H]2CC=C(C(=O)O)[C@H](c3cccc(Cl)c3)N2S(=O)(=O)c2ccc(C)cc2)cc1,inactive
9,CC1(C)CC2CC(C)(CN2c2ncnc3ccc(Br)cc23)C1 (stereo not given),13 (active)
10,C/C(=N\NC(=S)Nc1ccc(C)cc1)c1cc2ccccc2o1,inactive
11,COc1ccc(CCNC(=S)NC(=O)/C=C/c2ccc(C)cc2)cc1OC,inactive
12,CC(C(=O)N=Nc1c(O)n(C)c2ccc(Br)cc12)n1cnc2ccccc2c1=O (stereo not given),inactive
13,CC1=C(C/C=C(\C)CCCC(C)CCCC(C)CCCC(C)C)C(=O)c2ccccc2C1=O (stereo not given),inactive
14,CC(C)CNc1ncnc2c1cnn2Cc1ccc(Cl)cc1,7.42 (active)
15,S=C(NCC1CCCO1)N1CCN(c2ccc(Cl)c(Cl)c2)CC1 (stereo not given),inactive
16,Cc1csc(=Nc2ccccc2)n1CCO,inactive
17,COc1cc(/C=C(\C#N)c2nc3ccccc3[nH]2)ccc1O,inactive
18,COc1ccc(-c2cn[nH]c2-c2ccc(OC)cc2)cc1,inactive
19,CC1(C)C=Cc2c(ccc3c2OC[C@@H](c2ccc(O)cc2O)C3)O1,inactive
20,CCOC(=O)C1(Cc2ccccc2C)CCCN(S(C)(=O)=O)C1 (stereo not given),inactive
21,CC1CCC(CN2CCN=C2N(C)C)CC1 (stereo not given),inactive
22,Cc1cc(C)c(S(=O)(=O)N2CCOCC2)cc1C,inactive
23,COc1ccc(NC(=O)c2cc(-c3ccc(C)o3)nc3ccccc23)cc1,8.06 (active)
24,CSc1ccc(CN2C(=O)NC3(CCCCCC3)C2=O)cc1,inactive
